These results are taken from ChEMBL document CHEMBL3988442, “University of Dundee, Small-Polar-MMV Screening Library” (2021).

Structures are written as SMILES. About 13,000 (27%) of roughly 48,000 compounds showed an effect of 50% or more. The list shows a part of the results.

For this assay, the system named is Wolbachia pipientis. The assay can be described thus: Anti-Wolbachia Cell-Based Screen. In kind it is functional. More on the design: scale not given: in the data most compounds retested in dose-response had high values. To be noted: 5 µM.
On to `Cc1cnccc1N1CCCN(C(=O)CCCc2cn[nH]c2)CC1`, for which the “Percent Effect” value is 11.82%.
For the molecule `CN(Cc1ccsc1)Cc1nc(-c2cnccn2)no1`, the “Percent Effect” value was -7.726%.
The result for `CC(C)[C@@H]1CN(Cc2ccccc2C#N)C[C@H]1NC(=O)N(C)C` reads 4.058%; that for `CCc1nccn1C1CCCN(C(=O)c2cn3cccnc3n2)C1` (stereo unspecified), -0.7445%; that for `O=C(N[C@@H]1CCNC[C@H]1O)c1ccccc1OC(F)(F)C(F)F`, -13.38%.
As to `Cc1cc(C(=O)N2CCc3c(nc(-c4ccncc4)[nH]c3=O)C2)no1`, the “Percent Effect” value is -7.817%.
To `CCN1CCN(C(=O)c2cccc(CN3CCOCC3)c2)CC1` belongs 97.52%; to `Cc1ccc(C(=O)NS(=O)(=O)c2cccc3cnccc23)c(=O)[nH]1`, -6.684%.
The result for `Cc1cc(N(C)C)nc(N2CCn3c(nnc3C3CC3)C2)n1` reads -9.903%; that for `O=C(N[C@@H]1CN(Cc2ccc3cc[nH]c3c2)C[C@H]1O)c1cnccn1`, 102.1%; that for `Cc1ccc(S(N)(=O)=O)cc1C(=O)N1CCc2c(ncnc2N(C)C)C1`, -11.64%.
For `Cc1cc(N(C)C)nc(C2CCNC2)n1.Cl.Cl` (stereo unspecified), the “Percent Effect” value was found to be 120.8%.
In the case of `Cn1ccnc1-c1noc(NCc2ccc3c(c2)OCCO3)n1`, the “Percent Effect” value is recorded as -0.6068%.
To `O=C(O)C(F)(F)F.O=C(O)C(F)(F)F.c1cncc(CN2Cc3nccn3CC(Cn3cccn3)C2)c1` (stereo unspecified) belongs 90.07%.
In the case of `Cn1ncc(NC(=O)c2noc3c2CCCC3)c1C(N)=O`, the “Percent Effect” value worked out at 112.2%.
To `Cn1nc(C2CC2)c2c1NC(=O)CC2c1cc(CN2CCCC2)cs1` (stereo unspecified) belongs -26.2%.
`CN(CCc1ccccn1)C(=O)Nc1cccnc1N1CCCC1`: the “Percent Effect” value is -10.3%.
Turning to `CN(Cc1cccs1)C(=O)CN1C(=O)c2cc(Cl)c(Cl)cc2C1=O`, the “Percent Effect” value was 78.58%.
With `CNc1ccnc(N(C)Cc2cc(-c3cccs3)n[nH]2)n1`, the “Percent Effect” value is reported as 8.932%.
With `COCC(=O)NCC1CCN(Cc2ccsc2)CC1`, the “Percent Effect” value amounted to 155%.
The result for `Cc1cccc(N2CCC(NCc3cnc(C4CCC4)s3)CC2)n1` reads 7.912%; that for `CSc1ccc(NCC(=O)NCC(=O)N2CCCC2)cc1F`, -3.658%.
Regarding `NS(=O)(=O)CCNC(=O)c1cc(Br)c2c(c1)OCCO2`, the “Percent Effect” value is reported as 3.55%.
The result for `Cc1nc(NC2(CN3CCCCC3)CCCCC2)c2cnn(C)c2n1` reads 98.05%; that for `Cc1ccc(CN2CCc3c(nnn3C)C2COCc2ccccc2)s1.O=C(O)C(F)(F)F` (stereo unspecified), -9.551%; that for `Cn1ccc(NC(=O)NC2CCCN(c3ccccc3Cl)C2=O)n1` (stereo unspecified), 10.36%.
To `O=C(c1cnns1)N1CCN(Cc2ccc(F)cc2Cl)CC1` belongs 11.32%.
With `O=C(c1ccno1)N1CCO[C@]2(CCC[C@@H]2COCc2ccncc2)C1`, the “Percent Effect” value is -0.3534%.
As for `CNC(=O)Cc1ccccc1NC(=O)NCc1ccc(SC)cc1`, the “Percent Effect” value is -2.376%.
The result for `Cc1cc(C)n(Cc2ccc(-c3noc(C(=O)NC[C@@H](C)O)n3)cc2)n1` reads 107.8%.
The result for `Cn1ccnc1CN1CCN(Cc2noc(-c3ccccc3)n2)CC1` reads -3.916%.
On to `Cc1cnn(CCNCc2cc(-c3ccccc3)no2)c1`, for which the “Percent Effect” value is 2.44%.
For `O=C(NCC1(C(=O)O)CCC1)c1nnn(-c2ccc(F)cc2)c1C1CC1`, the “Percent Effect” value was 4.547%.
With `Fc1ccc(-c2ccc(CNC3CCc4ncnn4C3)o2)cc1` (stereo unspecified), the “Percent Effect” value is reported as -0.7899%.
Turning to `Cc1csc(N2CCC(CCN3CCCC3=O)CC2)n1`, the “Percent Effect” value amounted to 99.55%.
In the case of `O=C(c1ccc(O)cc1)N1CCN(C(=O)c2ccc3c(c2)COC3)CC1`, the “Percent Effect” value was -5.572%.
For the molecule `CN1CCC(N(Cc2ccco2)S(=O)(=O)c2cc(Br)ccc2Br)CC1`, the “Percent Effect” value was 17.1%.
`Cc1ncsc1-c1nnc(C2CCN(Cc3cccc(F)c3F)CC2)o1`: the “Percent Effect” value is recorded as 117.8%.
As to `COCCOc1ccc(NC(=O)N2CCCC2c2ccsc2)cn1` (stereo unspecified), the “Percent Effect” value is reported as -8.185%.
Regarding `Cc1oncc1C(=O)N1CCC(O)(CN2CCOCC2)C(C)(C)C1` (stereo unspecified), the “Percent Effect” value is 29.5%.
In the case of `CCOC1CCN(CCc2nc(-c3cccc(Cl)c3)no2)CC1`, the “Percent Effect” value is reported as 9.803%.
For the molecule `COC(=O)c1ccc2ccn(CC3CCCN(C)C3)c(=O)c2c1` (stereo unspecified), the “Percent Effect” value is reported as -29.85%.
Take `O=C(NCc1cn2c(n1)CN(Cc1nccs1)CC2)C1CCC1.O=C(O)C(F)(F)F`: the “Percent Effect” value is listed as -3.871%.
As to `COC(=O)C1CN(CC(=O)Nc2cccc(OC)c2)c2ccccc21` (stereo unspecified), the “Percent Effect” value is 10.48%.
Consider `Nc1cc(-c2cc(O)cc(C(=O)O)c2)c2cc[nH]c2n1`, for which the “Percent Effect” value was -2.921%.
For `CCNC(=O)NC(C)(C)C(=O)NCCc1csc2ccccc12`, the “Percent Effect” value is 9.687%.
To `Cc1ccccc1CNc1nc(O)cc(C2CC(=O)N(C)C2)n1` (stereo unspecified) belongs -5.04%; to `Cc1nc(O)cc([C@@H]2CN(C(=O)C3CC3)C[C@H]2c2ccccc2F)n1`, 114.1%.
Regarding `CCOC[C@H]1CC[C@H]2[C@H](CCN2C(=O)c2ccncc2F)O1.O=C(O)C(F)(F)F`, the “Percent Effect” value was 0.195%.
Consider `CN1CCCC2(C1)CN(C(=O)C1CCCCC1)CCO2` (stereo unspecified), for which the “Percent Effect” value is -29.79%.
As for `CNc1ncc(C(=O)N2CCC3(CC2)Nc2ccccc2NC3=O)cn1`, the “Percent Effect” value is -19.06%.
On to `Cc1nc(CN2CC[C@@H]3[C@@H](CCC(=O)N3CCc3c[nH]cn3)C2)co1`, for which the “Percent Effect” value is -20.08%.
To `CCc1cnc(N2CC3(CCN(S(=O)(=O)C4CC4)C3)C2)nc1` belongs -6.098%.
As to `CC(C)OCCCNC(=O)NC(C)c1ccc(-n2cncn2)cc1` (stereo unspecified), the “Percent Effect” value is on record as 21.75%.
To `COc1ccc(CCC(=O)NCCC2CCCO2)cc1Br` (stereo unspecified) belongs 4.709%; to `Cc1cccc(-c2noc(CN3CCCC(Cn4cncn4)C3)n2)c1` (stereo unspecified), 6.393%; to `COc1ccc(CN2CCCCC2Cn2nc(C)nc2C)cc1F` (stereo unspecified), 112.6%.
As for `Cn1ncc2c1CCCC2NCc1cnc(-c2ccccc2)nc1` (stereo unspecified), the “Percent Effect” value was -0.06204%.
`CC(NC(=O)NCCN1CCCCCC1=O)c1ccc(Cl)s1` (stereo unspecified): the “Percent Effect” value was -4.831%.
The result for `CC(C)N1CCCC(N2CCOC3(CCCC3)C2)C1=O` (stereo unspecified) reads -1.206%.
Turning to `Cc1cc(C(=O)N2CCCC(Cn3cc(C4CC4)nn3)C2)nc(C)n1` (stereo unspecified), the “Percent Effect” value is -17.66%.
On to `Cc1cnn(CC2CCCN2Cc2cc(=O)n3c(C)csc3n2)c1` (stereo unspecified), for which the “Percent Effect” value stood at 1.323%.
For `CCN1CC(COC(C)(C)C)Oc2ccncc2S1(=O)=O` (stereo unspecified), the “Percent Effect” value stood at 103.5%.
On to `COCC(=O)N1CCC(C(=O)Nc2ccc(S(N)(=O)=O)cc2)CC1`, for which the “Percent Effect” value is -0.7847%.
The result for `O=C(NCC1CC1)C1CN(c2ncccn2)Cc2ccnn2C1.O=C(O)C(F)(F)F.O=C(O)C(F)(F)F` (stereo unspecified) reads 106%; that for `O=C(CN1CCCCC1Cn1cccn1)NC1CCN(C2CC2)CC1` (stereo unspecified), -1.641%; that for `COc1cccc2c1OCC(NC(=O)NCCc1ccccn1)C2` (stereo unspecified), 120.5%.
Regarding `Cc1ccc(NC(=O)[C@@H]2C[C@H](C(=O)O)CN(Cc3sccc3C)C2)cn1`, the “Percent Effect” value is 101.2%.
Take `CC1(C)CC(N(Cc2ccncc2)Cc2cccnc2)CC(C)(C)N1.O=C(O)CC(O)(CC(=O)O)C(=O)O`: the “Percent Effect” value is reported as 106.8%.
`COCC(=O)N[C@H](C)c1onc(-c2ccc(OC)cc2)c1C(=O)O`: the “Percent Effect” value is reported as 9.623%.
Regarding `CN(Cc1cccnc1)CC1CC12CCN(Cc1nccs1)CC2` (stereo unspecified), the “Percent Effect” value is given as 11.24%.
As to `O=C(c1ccccc1)N1C[C@@H]2CC[C@H](C1)N(C(=O)CN1CCOCC1)C2`, the “Percent Effect” value was -9.595%.
As to `C1CC(CN2C[C@H]3CC[C@@H]2CN(Cc2noc(C4CCCC4)n2)C3)C1`, the “Percent Effect” value worked out at -8.86%.
In the case of `Cc1cs/c(=N\C(=O)c2c3c(nc4onc(C)c24)CCC3)[nH]1`, the “Percent Effect” value is on record as 113%.
Regarding `Cn1nc(COCC2CC2)c2c1CCN(Cc1ccco1)C2.O=C(O)C(F)(F)F`, the “Percent Effect” value worked out at -12.11%.
To `O=C(CCc1cccc(F)c1F)N1CCCC(n2cncn2)C1` (stereo unspecified) belongs 102.1%.
Consider `Cc1cc(CN2CCN(c3nn4cc(C)nc4s3)CC2)on1`, for which the “Percent Effect” value was found to be 9.459%.
Turning to `CCS(=O)(=O)CC(=O)NC(C)c1ccc(F)cc1F` (stereo unspecified), the “Percent Effect” value is listed as 5.956%.
On to `Cc1ccccc1C(=O)NCC(O)c1ccc(F)c(F)c1` (stereo unspecified), for which the “Percent Effect” value is on record as -57.78%.
Turning to `O=C(CCc1ccc2c(c1)CCO2)Nc1nnn[nH]1`, the “Percent Effect” value stood at 108.2%.
Take `COc1ccc(OC)c(CNCc2c(C)nc3sc(C)cn23)c1`: the “Percent Effect” value is given as 17.49%.
With `N#CCCN(Cc1cccnc1)C(=O)c1cccc(-n2cnnn2)c1`, the “Percent Effect” value is reported as -18.3%.
Turning to `CCn1nnc(NCc2cc(Br)cc(Br)c2OC)n1`, the “Percent Effect” value is listed as 107.9%.
For the molecule `Cn1ccnc1CN1CCCN(C(=O)c2ccc(Cl)o2)CC1`, the “Percent Effect” value was -2.733%.
With `Cn1cccc1C(=O)N1CCC2(CCN(C(=O)c3cccnc3)C2)CC1.O=C(O)C(F)(F)F`, the “Percent Effect” value is 51.82%.
In the case of `CNC(=O)c1cc2c(nc1N(C)C)CCN(C)CC2.O=C(O)C(F)(F)F.O=C(O)C(F)(F)F`, the “Percent Effect” value is on record as 0.7225%.
Consider `O=C(O)[C@]12CN(CC3CCC3)C[C@H]1CN(c1cnccn1)C2`, for which the “Percent Effect” value is 5.69%.
`CN(C)S(=O)(=O)N1CCCC(c2cccc(Cc3ccccc3F)n2)C1` (stereo unspecified): the “Percent Effect” value was 93.31%.
With `OC1(CN2CCOC(CNc3cccnn3)C2)CCCCC1` (stereo unspecified), the “Percent Effect” value is 90.58%.
Turning to `CC(=O)N1CCN(CCNS(=O)(=O)c2ccc(F)c(F)c2)CC1`, the “Percent Effect” value came to 114.9%.
As to `COc1ccc2c(c1)CCCN(C(C)C(=O)NC(N)=O)C2` (stereo unspecified), the “Percent Effect” value is listed as -1.078%.
In the case of `O=c1[nH][nH]cc1-c1ccnc(NCCc2cccc(O)c2)n1`, the “Percent Effect” value was found to be 135%.
Consider `CN1[C@H](CN2CCCC2)C[C@@H]2CN(C(=O)Cc3ccsc3)CC[C@@H]21.O=C(O)C(F)(F)F.O=C(O)C(F)(F)F`, for which the “Percent Effect” value turned out to be 88.77%.
For `O=C(c1ccc(Cl)o1)N1CCCC(c2cc(C(F)(F)F)[nH]n2)C1` (stereo unspecified), the “Percent Effect” value is -0.4503%.
As for `Cc1cc(CN2CCCn3nc(CCC(=O)O)cc3C2)ccc1F`, the “Percent Effect” value is -13.15%.
Take `COc1ccc(NC(=O)Cn2nc(C)c(C)cc2=O)c(OC)c1`: the “Percent Effect” value is on record as -17.24%.
